Reference: PubChem BioAssay (NCI)
This is part of a sample that, as a whole, favours compounds with a hit. Of some 83,000 tested, about 20% had one in any assay.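 For each line, cells grew in 96-well plates with the test compound present at a single concentration for 48 hours.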 Unmarked numbers belong to inactive results. Calls of active or inactive are those of the source. The calls were made as follows: active = growth percent below 10; inactive = the rest.

What was measured:
Experiment in all cases: NCI-60 one-dose screen, 48 h (100 = growth as untreated, 0 = no growth, -100 = all killed)
Settings in all cases: 10 µM unless noted
[1] = tested on: NCI-H23 lung
[2] = tested on: NCI-H226 lung
[3] = tested on: NCI-H322M lung
[4] = tested on: HOP-62 NSCLC
[5] = tested on: NCI-H460 lung
[6] = tested on: HOP-92 NSCLC
[7] = tested on: NCI-H522 lung
[8] = tested on: A549/ATCC NSCLC
[9] = tested on: 786-0 renal
[10] = tested on: DU-145 prostate
[11] = tested on: K-562 leukemia
[12] = tested on: MALME-3M melanoma
[13] = tested on: MDA-MB-231 breast
[14] = tested on: RXF 393 renal
[15] = tested on: SF-268 CNS
[16] = tested on: SF-295 CNS
[17] = tested on: SF-539 CNS
[18] = tested on: UACC-257 melanoma
[19] = tested on: M14 melanoma

| Compound | growth [1] | growth [2] | growth [3] | growth [4] | growth [5] | growth [6] | growth [7] | growth [8] | growth [9] | growth [10] | growth [11] | growth [12] | growth [13] | growth [14] | growth [15] | growth [16] | growth [17] | growth [18] | growth [19] |
| --- | --- | --- | --- | --- | --- | --- | --- | --- | --- | --- | --- | --- | --- | --- | --- | --- | --- | --- | --- |
| COc1cc2c(=O)n(CCCn3ccnc3)c3c4cc5c(cc4ccc3c2cc1OC)OCO5 | 5.18% (active) | -42.5% (active) | 17.5% | 10.5% | -9.42% (active) | -5.78% (active) | 5.91% (active) | 22% | -57.3% (active) | 15.2% | 24% | 39.9% | 7.7% (active) | -27% (active) | 29% | -18.4% (active) | -20.2% (active) | 3.98% (active) | -4.48% (active) |
| NS(=O)(=O)Oc1ccc(NC(=O)C23CC4CC(CC(C4)C2)C3)cc1Cl | 101% | 91.3% | 104% | 92.1% | 103% | 87.6% | 75.8% | 93.7% | 98.2% | 99.8% | 94.6% | 97.6% | 90.5% | 111% | 88.1% | 101% | 87.3% | 90.2% | 97.3% |
| Cc1cc(-c2ccc(N(C)C)cc2)c2sc(=O)[nH]c2n1 | 82.6% | 64.6% | 78.1% | 70.2% | 65.2% | 85.5% | 56.5% | 66% | 77.2% | 98.8% | 24.5% | 71.1% | 71.4% | 51.2% | 69.5% | 48.6% | 52.9% | 81.4% | 44.5% |
| N=C(N)c1ccc(-c2ccc(-c3ccc(Cl)cn3)s2)cc1 | 67.8% | 83.8% | 4.72% (active) | 56.3% | -46.5% (active) | 34.7% | 48.7% | 27.6% | 52.9% | 37.6% | -9.89% (active) | 77.9% | -46.5% (active) | 52% | 79.8% | -41.4% (active) | 40.2% | 94.2% | 3.24% (active) |
| COc1cc2c(c(OC)c1OC)C(=O)/C(=C/c1cc(C)c(O)c(C)c1)S2 | 36.9% | 34.3% | 40.8% | 46.5% | 12.7% | 54.6% | 14.6% | 44.4% | 42.6% | 12.3% | 21.3% | 45.6% | 37.7% | -10.4% (active) | 56.4% | 13.7% | 7.47% (active) | 78.2% | 28.8% |
| Nc1nc(Nc2ccc(Cl)cc2)nn1S(=O)(=O)c1ccc(-c2ccc(F)cc2)cc1 | 92% | 84.4% | 109% | 84.3% | 70.9% | 75.7% | 75.3% | 71.9% | 92.1% | 88.7% | 83.5% | 113% | 87.8% | 92.3% | 76.3% | 99.1% | 94% | 107% | 89.8% |
| Cc1cc(N(CCCNc2ccnc3cc(Cl)ccc23)Cc2ccccn2)nc(N2CCCC2)n1 | 78.3% | 89.6% | 75.9% | 68.4% | 66.4% | 59.7% | 88% | 70.8% | 73.5% | 91.2% | 9.27% (active) | 70.9% | 56.2% | 54.9% | 67.3% | 75.5% | 52.3% | 81.6% | 93.7% |
| CCN(CC)c1ccc(Nc2ccc(CC(=O)c3ccccc3)cc2)cc1 | 81.1% | 97.4% | 90.7% | 94.6% | 96.3% | 77.5% | 47% | 91.4% | 88.3% | 98.1% | 82.3% | 106% | 75.7% | 89.2% | 87% | 97.8% | 89.4% | 93.7% | 87.6% |
| CC(=O)OCCc1ccccc1 | 86.9% | 108% | 103% | 78.1% | 110% | 85.7% | 84.7% | 107% | 91.8% | 134% | 79.2% | 87.8% | 110% | 107% | 128% | 101% | 103% | 100% | 78.6% |
| Cc1c(C(=O)O[C@H]2[C@@H]3[C@H](C)CC[C@H]3[C@]3(C)O[C@@]2(C2CCCCC2)C[C@H]3OC(=O)CO)ccc2ccccc12 | 35.2% | 30.5% | 70.5% | 29.7% | -36% (active) | 10.9% | 19.6% | 30.2% | 9.76% (active) | 58.7% | 7.53% (active) | 42.3% | 33.2% | -31.7% (active) | 16% | 36.8% | 65.6% | 39.8% | 36.2% |
| CN(CCCCCCCCNc1ccnc2ccccc12)Cc1ccc(-c2ccc(-c3ccc(C#N)cc3)s2)cc1 | 21.1% | -66.9% (active) | -66% (active) | -11.2% (active) | -76.3% (active) | 44.8% | -62.9% (active) | -60.7% (active) | -89.8% (active) | -67.3% (active) | -18.4% (active) | -80.7% (active) | -80.1% (active) | -86% (active) | -76.6% (active) | -64.1% (active) | -89% (active) | -38.7% (active) | -84% (active) |
| CC(=O)Nc1nccs1 | 95% | 100% | 88.2% | 95.6% | 98.8% | 89.1% | 87% | 99.3% | 107% | 107% | 110% | 76.8% | 103% | 98.6% | 99.9% | 101% | 97% | 94.2% | 112% |
| O=C(CC12CC3CC(CC(C3)C1)C2)NCCOCCOCCNC(=O)c1cc2c(o1)C(=O)c1ccccc1C2=O | -52.9% (active) | -71.7% (active) | -90.2% (active) | -58.3% (active) | -72.6% (active) | -8.25% (active) | -49.5% (active) | -61.7% (active) | -29.1% (active) | -95.7% (active) | 1.74% (active) | -97.1% (active) | -9.38% (active) | -92.3% (active) | -16.4% (active) | -94.2% (active) | -96.1% (active) | -95.3% (active) | -73.6% (active) |
| CCN(CC)CCCC(C)NCc1ccccc1 (centres undefined) | 101% | 109% | 88.1% | 108% | 106% | 85.1% | 73.3% | 99.5% | 89.8% | 97.8% | 118% | 91.1% | 105% | 135% | 100% | 101% | 102% | 102% | 91.4% |
| COc1cc2c(cc1OC)-c1ccc3cc4c(cc3c1N(CCN1CCCC1)C2)OCO4 | 10.9% | -3.34% (active) | 5.86% (active) | -18.1% (active) | -19.4% (active) | 22.8% | -39.7% (active) | 5.78% (active) | -32% (active) | 11.5% | -3.86% (active) | 51.4% | -38.6% (active) | -3.76% (active) | 20.1% | 4.42% (active) | 4.16% (active) | 44.2% | 17.4% |
| Cc1ccc(S(=O)(=O)N(CC[C@@H]2C[C@H]2c2cc3ccccc3o2)C(=O)NC2CCCCC2)cc1 | 78.2% | 87.3% | 108% | 93.1% | 104% | 110% | 86% | 101% | 95.4% | 107% | 91.1% | 96.1% | 90.1% | 106% | 98.8% | 110% | 95% | 108% | 96.5% |
